Data from PubChem BioAssay AID1159580 (chemical genetic matrix, 2015).
Among all 5,500 compounds or so, about 2,000 (36%) were called active. Inconclusive results (about 18%) are left out. Cut-off read from the data, not from the text of the source: active = normalized growth mostly below about 0.91 (no sharp cut-off); inconclusive = no clear call, values can overlap the other calls; inactive = mostly above about 0.92. This is one part of the list.

Assay: chemical genetic growth profiling, strain panel (AID 1159580);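 note: tested at 20 µM; growth read once vehicle control cultures reached saturation at 30 °C; 1 = growth at the plate median or of vehicle wells; lower values mean less growth of the strain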
Details: S. cerevisiae deletion strains, growth OD
[1] = locus YAL013W, strain DEP1, active compounds read low
[2] = locus YDR150W, strain NUM1, active compounds read low
[3] = locus YGR078C, strain PAC10, active compounds read low
[4] = locus YJR075W, strain HOC1, active compounds read low
[5] = locus YNL153C, strain GIM3, active compounds read low
[6] = locus YPL241C, strain CIN2, active compounds read low

Measured: normalized growth

N#Cc1cc2nc(O)c(O)nc2cc1[N+](=O)[O-]
inactive: [1] 0.985 | locus YAL040C, strain CLN3, active compounds read low 0.989 | locus YCL061C, strain MRC1 (second series), active compounds read low 0.998 | [2] 0.993 | locus YDR363W, strain ESC2, active compounds read low 1.01 | locus YER002W, strain NOP16, active compounds read low 1.01 | [3] 0.979 | locus YGR229C, strain SMI1, active compounds read low 1.02 | [4] 1 | locus YMR307W, strain GAS1, active compounds read low 0.991 | [5] 0.984 | locus YNL175C, strain NOP13, active compounds read low 0.995 | locus YNL197C, strain WHI3, active compounds read low 0.997 | locus YNL224C, strain SQS1, active compounds read low 0.979 | locus YOR083W, strain WHI5 (second series), active compounds read low 0.994 | [6] 1

N#Cc1csc([N+](=O)[O-])c1
inactive: [1] 0.944 | locus YCL061C, strain MRC1, active compounds read low 0.937 | [2] 0.885 | locus YHR087W, strain rtc3, active compounds read low 0.917 | locus YJR043C, strain POL32, active compounds read low 0.929 | locus YLR058C, strain SHM2 (second series), active compounds read low 0.951 | locus YNL128W, strain TEP1, active compounds read low 0.942 | locus YNL322C, strain KRE1, active compounds read low 1.01 | locus YPL055C, strain LGE1, active compounds read low 0.872
active: locus YBR229C, strain ROT2, active compounds read low 0.908 | locus YDL101C, strain DUN1, active compounds read low 0.817 | locus YDL134C, strain PPH21, active compounds read low 0.892 | locus YEL061C, strain CIN8, active compounds read low 0.797 | [3] 0.86 | locus YHR030C, strain SLT2, active compounds read low 0.363 | [4] 0.86 | locus YKL190W, strain CNB1, active compounds read low 0.923 | locus YLR039C, strain RIC1, active compounds read low 0.687 | locus YLR085C, strain ARP6, active compounds read low 0.456 | locus YLR262C, strain YPT6, active compounds read low 0.795 | locus YML094W, strain GIM5, active compounds read low 0.809 | locus YMR219W, strain ESC1, active compounds read low 0.941 | [5] 0.901 | locus YNL298W, strain CLA4 (second series), active compounds read low 0.823 | locus YNR030W, strain Alg12, active compounds read low 0.834 | locus YOL006C, strain TOP1, active compounds read low 0.369 | [6] 0.744 | locus YPR135W, strain CTF4, active compounds read low 0.46
